Measurements reported in the supplement of paper PMC10498489.
Out of some 2,300 compounds screened, about 330 (14%) showed activity.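 Rule for the calls: active = median modified Z-score above 1.96; inactive = 1.96 or below.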 Not all results are given here.

tested on: HepG2 Srxn1-GFP reporter cells (+30 nM CDDO-Me); assay: Srxn1-GFP intensity median modified Z-score relative to plate median; higher = stronger NRF2 / oxidative stress reporter activation, active = hit call of the paper; conditions: 10 µM; exposure time: 24h
Summary of the method: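 Each value is the replicate median of a per-plate modified Z-score for GFP intensity in HepG2 Srxn1-GFP BAC reporter cells. The cells (20,000 per well, 96-well plates, three replicate plates) received compound at 10 μM together with an NRF2 activator at 30 nM for 24 h, in ≤0.1% DMSO. Cytoplasmic GFP was quantified per cell from confocal images of formaldehyde-fixed, Hoechst-stained cells, leaving out images with fewer than 100 cells, and scaling used 1.4826 × median absolute deviation.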

| SMILES | Srxn1-GFP intensity median modified Z-score |
| --- | --- |
| CCN(CC)CCCC(C)N=c1c2ccc(Cl)cc2[nH]c2ccc(OC)cc12 (configuration not stated) [euspeclibcmpd261] | 19.2 (active) |
| [Cl][Ca][Cl] [euspeclibcmpd2470] | 1.27 (inactive) |
| O=C1/C(=C/c2cccs2)CSC/C1=C/c1cccs1 | 13.2 (active) |
| CN1C(=O)OC(C)(C)C1=O [euspeclibcmpd801] | -0.117 (inactive) |
| N=C(N)N [euspeclibcmpd2417] | -0.496 (inactive) |
| CC(=O)Oc1ccccc1C(=O)N=c1[nH]cc([N+](=O)[O-])s1 [euspeclibcmpd615] | 2.79 (active) |
| Cc1cc(O)c2c(c1)C(=O)c1cc(O)cc(O)c1C2=O [euspeclibcmpd1604] | 0.573 (inactive) |
| N#CCOC(=O)c1cc(-c2ccccc2)nc2ccccc12 | 1.25 (inactive) |
| NC(C=O)C(O)NNCc1ccc(O)c(O)c1O (configuration not stated) [euspeclibcmpd32] | -0.0581 (inactive) |
| COc1ccc2c(c1)O[C@@H]1COc3cc(OC)c(OC)cc3C1C2=O (some centres not stated) [euspeclibcmpd1700] | 22.8 (active) |
| N=c1[nH]c2c(c(=O)[nH]1)N(C=O)C(CNc1ccc(C(=O)NC(CCC(=O)O)C(=O)O)cc1)CN2 (stereo not drawn) [euspeclibcmpd2313] | -0.0509 (inactive) |
| CC(C)(Oc1ccc(C(=O)c2ccc(Cl)cc2)cc1)C(=O)O [euspeclibcmpd2188] | -0.278 (inactive) |
| CC(C)(CO)C(=O)C(O)NCCC(=O)O (configuration not stated) [euspeclibcmpd2436] | 0.216 (inactive) |
| CCCCc1oc2ccccc2c1C(=O)c1cc(I)c(OCCN(CC)CC)c(I)c1 [euspeclibcmpd976] | -0.752 (inactive) |
| O=C(O)c1ccc[nH]c1=Nc1cccc(C(F)(F)F)c1 [euspeclibcmpd1074] | -0.299 (inactive) |
| CC12CCC(=O)CC1=CCC1C2[C@@H](O)CC2(C)C1CC[C@]2(O)C(=O)COP(=O)(O)O (some centres not stated) [euspeclibcmpd153] | -0.722 (inactive) |
| NC(=O)Nc1[nH]c(=O)[nH]c1O [euspeclibcmpd347] | -0.31 (inactive) |
| CCN(CC)CCOc1ccc2c(c1)C(=O)c1cc(OCCN(CC)CC)ccc1-2 [euspeclibcmpd940] | 5.93 (active) |
| CCN(CC)CCNC(=O)c1ccc(I)cc1 | 0.454 (inactive) |
| CN(CCOC(c1ccccc1)c1ccccc1)S(C)(=O)=O | 1.57 (inactive) |
| CCOC(=O)C(CCc1ccccc1)NC(C)C(=O)N1CCCC1C(=O)O (configuration not stated) [euspeclibcmpd421] | 0.166 (inactive) |
| CCCC(=O)O[C@]1(C(=O)CO)CCC2[C@@H]3CC=C4CC(=O)CC[C@]4(C)C3[C@@H](O)C[C@@]21C (some centres not stated) [euspeclibcmpd566] | -0.863 (inactive) |
| CCCCCCCCCCCCCCCC(=O)OC[C@H](NC(=O)C(Cl)Cl)[C@H](O)c1ccc([N+](=O)[O-])cc1 [euspeclibcmpd52] | 0.231 (inactive) |
| CCCCCCCCCCCCC[N+](C)(C)Cc1ccccc1 [euspeclibcmpd590] | 3.29 (active) |

| SMILES | Srxn1-GFP intensity median modified Z-score |
| --- | --- |
| C[N+](C)(CCOc1ccccc1)Cc1ccccc1 [euspeclibcmpd868] | 2.62 (active) |
| O[C@@H]1[C@@H](O)[C@@H](O)OC[C@H]1O | 0.871 (inactive) |
| O=C(O)CS [euspeclibcmpd2222] | -0.181 (inactive) |
| C#C[C@]1(OC(C)=O)CCC2C3CCC4=CC(=NO)CCC4C3CC[C@@]21CC (some centres not stated) [euspeclibcmpd54] | -0.443 (inactive) |
| CC(C)n1c(C=CC(O)CC(O)CC(=O)O)c(-c2ccc(F)cc2)c2ccccc21 (configuration not stated) [euspeclibcmpd1968] | 3.35 (active) |
| COc1ccc2[nH]c3cc(Cl)ccc3c(=Nc3cc(CN4CCCC4)c(O)c(CN4CCCC4)c3)c2n1 [euspeclibcmpd1080] | 9.12 (active) |
| O=C(O)C1=CC(=C(c2ccc(O)c(C(=O)O)c2)c2ccc(O)c(C(=O)O)c2)C=CC1=O [euspeclibcmpd1741] | -0.835 (inactive) |
| COC(=O)c1cc(OC)c(=O)c2c(OC)c(OC)ccc2c1 [euspeclibcmpd2293] | -0.421 (inactive) |
| CCC(C)(C)c1ccc(CC(C)CN2C[C@@H](C)O[C@@H](C)C2)cc1 (some centres not stated) [euspeclibcmpd489] | 1.75 (inactive) |
| O=c1cc(-c2ccccc2O)oc2cc(O)ccc12 [euspeclibcmpd1982] | -0.161 (inactive) |
| CC(C)/N=c1\cc2n(-c3ccc(Cl)cc3)c3ccccc3[nH]c-2cc1=Nc1ccc(Cl)cc1 [euspeclibcmpd891] | 7.89 (active) |
| O=c1c(Cc2c(O)oc3ccccc3c2=O)c(O)oc2ccccc12 [euspeclibcmpd328] | -0.0638 (inactive) |
| C[C@@H]1CC2C3CC=C4CC(=O)C=C[C@]4(C)[C@@]3(F)[C@@H](O)C[C@]2(C)[C@@]1(O)C(=O)COP(=O)(O)O (some centres not stated) [euspeclibcmpd2420] | -0.794 (inactive) |
| CC(=O)O[C@]1(C(C)=O)CCC2C3=CC(Cl)=C4CC(=O)CC[C@]4(C)C3CC[C@@]21C (some centres not stated) [euspeclibcmpd746] | -0.232 (inactive) |
| N=C(N)c1ccc(N=NNc2ccc(C(=N)N)cc2)cc1 [euspeclibcmpd1093] | 0.338 (inactive) |
| O=C(Nc1ccccc1Cl)C1=NN(C2CCS(=O)(=O)C2)C(=O)CC1 (configuration not stated) | 1.26 (inactive) |
| COC(=O)C1OC(=O)C2OC23[C@@]1(C)CCC1[C@]2(C)C(C[C@@H](O)[C@]13C)C(C)(C)[C@H](OC(C)=O)C[C@@H]2OC(C)=O (stereo partly drawn) [euspeclibcmpd2102] | -0.135 (inactive) |
| CN[C@@H]1C(OC2[C@H](O[C@H]3[C@H](O)[C@@H](O)[C@H](N=C(N)N)[C@@H](O)[C@@H]3N=C(N)N)OC(C)[C@]2(O)CO)OC(CO)C(O)C1O (some centres not stated) [euspeclibcmpd500] | 0.194 (inactive) |
| CC(=O)Oc1cccc(C)c1 [euspeclibcmpd1228] | -0.455 (inactive) |
| Cc1c(C(=O)O)c(O)cc2c(O)c3c(O)c(O)c(C4O[C@H](CO)[C@@H](O)[C@H](O)C4=O)c(O)c3c(O)c12 (some centres not stated) [euspeclibcmpd1436] | -0.693 (inactive) |
| CCCCC(O)c1ccccc1 (stereo not drawn) [euspeclibcmpd2082] | -0.178 (inactive) |
| COc1cc(O)c2c(=O)cc(C)oc2c1CC=C(C)C [euspeclibcmpd1598] | 2.54 (active) |
| Cc1c(NS(=O)(=O)C(C)C)c(=O)n(-c2ccccc2)n1C | 1.19 (inactive) |
| COc1c2c(cc3occ(-c4ccc5c(c4)OCO5)c(=O)c13)OC(C)(C)C=C2 [euspeclibcmpd1957] | 7.5 (active) |

| SMILES | Srxn1-GFP intensity median modified Z-score |
| --- | --- |
| Cn1c(=O)c2nc[nH]c2n(C)c1=O [euspeclibcmpd290] | -0.062 (inactive) |
| COc1cc(C=CC(=O)O)ccc1O [euspeclibcmpd1346] | -0.142 (inactive) |
| CCCN(Cc1nnc(-c2cccs2)o1)C(=O)CSc1nnc(-c2cccs2)n1C1CC1 | 0.54 (inactive) |
| O=c1[nH]c(O)cn1/N=C/c1ccc([N+](=O)[O-])o1 [euspeclibcmpd209] | 0.292 (inactive) |
| CCCCCCc1ccc(O)cc1O [euspeclibcmpd2121] | 3.73 (active) |
| CN(C)c1ccc(C(=C2C=CC(=[N+](C)C)C=C2)c2ccc(N(C)C)cc2)cc1 [euspeclibcmpd139] | 8.6 (active) |
| COc1[nH]c(=N)nc2c1ncn2C1OC(CO)C(O)C1O (stereo not drawn) [euspeclibcmpd1835] | -0.349 (inactive) |
| COc1ccc(CC(=O)c2ccc(O)cc2O)cc1 [euspeclibcmpd1699] | 1.77 (inactive) |
| Oc1cn2c(n1)Nc1ccc(Cl)c(Cl)c1C2 [euspeclibcmpd824] | -0.784 (inactive) |
| Oc1c(Br)cc(Br)c2cccnc12 [euspeclibcmpd1032] | 4.39 (active) |
| O=[N+]([O-])c1cccc2c[nH]nc12 [euspeclibcmpd1788] | -0.00617 (inactive) |
| S=c1[nH]c2ccccc2s1 [euspeclibcmpd1954] | -0.455 (inactive) |
| CC(C)CC(N)C(=O)NC(C)C(=O)O (configuration not stated) [euspeclibcmpd1745] | 0.124 (inactive) |
| O=C(O)CCCCC1SCC2NC(=O)NC21 (configuration not stated) [euspeclibcmpd513] | -0.118 (inactive) |
| N=c1[nH]cnc(=Nc2ccc(Cl)cc2)[nH]1 [euspeclibcmpd2344] | 0.164 (inactive) |
| COc1ccc(O)c(C(=O)/C=C/c2ccc(F)cc2)c1 | 1.36 (inactive) |
| C[C@]12CCC3c4ccc(O)cc4CCC3C1CC[C@@H]2O (some centres not stated) [euspeclibcmpd115] | -0.23 (inactive) |
| Cc1cc[nH]c(=NS(=O)(=O)c2ccc(N)cc2)n1 [euspeclibcmpd275] | -0.506 (inactive) |
| Cc1ccc2c(c1)CC[C@H]1CC(=O)CC[C@]21C [euspeclibcmpd2206] | 0.163 (inactive) |
| Cc1cc(=N)c2ccccc2n1CCCCCCCCCCn1c(C)cc(=N)c2ccccc21 [euspeclibcmpd1012] | 10 (active) |
| COc1ccc2c(c1)OC/C(=C\c1ccc(OC)c(O)c1)C2=O [euspeclibcmpd1638] | 19.3 (active) |
| Cc1cc(/C=C/c2ccc3cc(N(C)C)ccc3[n+]2C)c(C)n1-c1ccccc1 [euspeclibcmpd260] | 28.6 (active) |
| CC(C)=CCC=C(C)C=Cc1c(C)c(O)c2ccccc2c1O [euspeclibcmpd1484] | -0.304 (inactive) |
| O=C(O)c1cc(=O)c2ccccc2o1 [euspeclibcmpd1112] | -0.193 (inactive) |
